Laboratory results as given in article PMC4336329 (PLoS ONE, 2015).
The campaign covered roughly 310,000 compounds. About 14,000 (4.5%) showed an effect of 50% or more. Effects have a minus sign here. The entries come from a sample that favours strong results as a whole.

Biological target: human ether-à-go-go-related gene (hERG) potassium channel (human, UniProt Q12809)
Experiment: primary screen, population patch clamp on CHO cells stably expressing hERG; higher = less effect of the substance
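Further: peak tail current of the secondary pulse compared with the same well before compound.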

Chain of human ether-à-go-go-related gene (hERG) potassium channel (Q12809 whole entry, looked up): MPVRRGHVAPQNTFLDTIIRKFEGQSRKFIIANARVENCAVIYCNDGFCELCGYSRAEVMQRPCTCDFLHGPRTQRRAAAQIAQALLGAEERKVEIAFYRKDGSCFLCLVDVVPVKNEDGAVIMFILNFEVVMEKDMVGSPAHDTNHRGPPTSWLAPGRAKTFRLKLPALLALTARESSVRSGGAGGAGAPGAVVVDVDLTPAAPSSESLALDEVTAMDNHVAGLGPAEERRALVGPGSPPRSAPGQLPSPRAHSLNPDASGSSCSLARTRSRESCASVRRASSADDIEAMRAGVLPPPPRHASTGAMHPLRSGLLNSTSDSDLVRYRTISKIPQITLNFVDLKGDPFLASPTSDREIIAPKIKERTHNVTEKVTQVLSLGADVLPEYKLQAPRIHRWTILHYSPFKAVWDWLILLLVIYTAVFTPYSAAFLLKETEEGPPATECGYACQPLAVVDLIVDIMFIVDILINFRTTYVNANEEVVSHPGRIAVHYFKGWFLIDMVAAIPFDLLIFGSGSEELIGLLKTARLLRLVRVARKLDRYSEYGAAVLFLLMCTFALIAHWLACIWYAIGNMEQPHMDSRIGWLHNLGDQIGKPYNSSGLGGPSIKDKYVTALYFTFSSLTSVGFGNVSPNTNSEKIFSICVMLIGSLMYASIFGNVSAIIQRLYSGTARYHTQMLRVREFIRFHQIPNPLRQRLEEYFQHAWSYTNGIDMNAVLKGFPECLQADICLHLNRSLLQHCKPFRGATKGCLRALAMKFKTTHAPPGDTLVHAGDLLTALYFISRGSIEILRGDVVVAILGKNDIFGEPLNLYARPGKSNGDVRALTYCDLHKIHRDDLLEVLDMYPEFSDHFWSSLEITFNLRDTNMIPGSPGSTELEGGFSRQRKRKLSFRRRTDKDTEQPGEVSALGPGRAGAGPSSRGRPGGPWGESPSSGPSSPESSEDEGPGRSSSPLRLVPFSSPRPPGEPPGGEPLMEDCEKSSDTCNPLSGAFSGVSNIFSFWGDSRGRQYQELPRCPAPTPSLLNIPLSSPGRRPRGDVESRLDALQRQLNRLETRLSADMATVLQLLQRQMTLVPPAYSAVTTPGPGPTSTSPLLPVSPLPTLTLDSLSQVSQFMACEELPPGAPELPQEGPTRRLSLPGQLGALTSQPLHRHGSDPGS

SMILES	hERG current change (%, negative = inhibition) at 10uM [%]
COc1ccc(S(=O)(=O)NCc2ccco2)c2ccccc12	-9.68
Cc1cccc(N2CCN(C(=O)c3cc4c(=O)n(C)c5ccccc5c4n3C)CC2C)c1 (centres unmarked)	-16
COc1ccc(N2CCN(C(=O)C3CCN(C(=O)c4cccc(Cl)c4)CC3)CC2)cc1	-29.8
COc1ccc(CN(C(=O)c2cnccn2)C(C(=O)NC(C)(C)C)c2cc(OC)c(OC)c(OC)c2)cc1 (centres unmarked)	1.58
O=C(CCCn1c(SCc2cccc(F)c2)nc2ccccc2c1=O)NCC1CCCO1 (centres unmarked)	8.35
O=C(COC(=O)CCCN1C(=O)c2ccccc2C1=O)Nc1cc(Cl)cc(Cl)c1	-3.11
CC[n+]1cccc(-c2nc3ccccc3s2)c1.[I-]	-0.683
O=C(c1ccc2c(c1)OCO2)C1CCCN(Cc2ccccc2OC(F)F)C1 (centres unmarked)	-58.8
COC(=O)N[C@H](CC(C)=O)c1cccc(C(F)(F)F)c1	19.5
Cc1onc(-c2c(F)cccc2Cl)c1C(=O)ONC(=O)c1ccccc1	8.85
CCCN(CCC)CCCNc1ccc(C(=O)Nc2cccc(OC)c2)cc1[N+](=O)[O-].Cl	-76.3
Cl.Clc1ccc(CN2C3=NCCCN3c3ccccc32)cc1	-75.1
O=NNc1nc2ccccc2n1Cc1ccccc1	-1.83
Cc1cnc(NC(=O)CSc2nnc(Cc3ccccc3)n2C)s1	-12.1
NCCCC[C@H]1NC(=O)[C@H](CCC(=O)O)NC(=O)c2cc([N+](=O)[O-])cc(I)c2OCC[C@@H](C(N)=O)NC1=O	26.6
CC(C)CN(C(=O)COC(=O)C(C)N1C(=O)c2ccccc2C1=O)c1c(N)n(Cc2ccccc2)c(=O)[nH]c1=O (centres unmarked)	-7.78
CCN(CC)CCN(C(=O)c1cc2ccccc2cc1OC)c1nc2ccc(OC)cc2s1.Cl	-13.4
CCOC(=O)[C@@H]1[C@H]2COc3cc(OC)ccc3[C@@H]2N2C(=O)N(c3ccc(C(F)(F)F)cc3)C(=O)[C@]12C	15.1
Cc1cc(N2CCN(c3ccc([N+](=O)[O-])c4cccnc34)CC2)c2ccccc2n1	-64.3
CCOC(=O)c1c(S(=O)(=O)N2CCCC(C(=O)Nc3ccc(C)cn3)C2)c(C)n(C)c1C (centres unmarked)	19.7
Cc1ccc(C(C(=O)NC2CCCCC2)N(Cc2cccnc2)C(=O)C2COc3ccccc3O2)o1 (centres unmarked)	-59.7
N#CC1=C(Nc2ccccc2)SC=C(c2ccc(Br)cc2)N=C1N1CCOCC1	-64.7
COc1ccc(C)cc1S(=O)(=O)Nc1cc(Cl)ccc1Cl	7.53

SMILES	hERG current change (%, negative = inhibition) at 10uM [%]
COc1ccccc1C(CNC(=O)CNC(=O)c1ccc(C)c(C)c1)N1CCCC1 (centres unmarked)	-6.27
CCN(Cc1ccccc1)S(=O)(=O)c1ccc(C(=O)N(CCCN(C)C)c2nc3c(C)c(C)ccc3s2)cc1.Cl	-3.58
Cc1cnc(NC(=O)CCCNC(=O)c2ccc(Cl)cc2)s1	12.8
COc1cc2c(cc1OC)CN(C(=O)c1ccc(S(=O)(=O)N3CCCCCC3)cc1)CC2	-27.3
CCn1c(SCC(=O)NC2CCCC2)nnc1-c1ccncc1	16.4
Cc1ccc(C(c2sc3nc(C)nn3c2O)N2CC(C)OC(C)C2)cc1 (centres unmarked)	13.3
O=C(O)c1cc(OCc2ccccc2)cc(OCc2ccccc2)c1	10.8
COc1ccc(NC(=O)CCOc2ccccc2)c(OC)c1	1.87
Cc1ccc(NC(=O)CN(C)Cc2ccc(Cl)cc2)cc1	-8.48
O=C(COc1ccccc1)Nc1nnc(-c2ccccc2Cl)o1	8.56
O=C(COc1ccc(Cl)cc1Cl)N1CCCN(C(=O)COc2ccc(Cl)cc2Cl)CC1	-47.2
COc1ccc(C(=O)NCC(=O)OCC(=O)N2N=C(c3ccc(Cl)cc3)CC2c2ccco2)cc1OC (centres unmarked)	-5.57
COc1ccc(NC(=O)CNC(=O)Cn2ccc3ccccc3c2=O)c(OC)c1	15
Cc1oc(-c2cccs2)nc1CSCC(=O)NC1CC1	-3.82
Cc1ccc2nc3c(cc(C(=O)NCc4ccco4)c(=N)n3Cc3ccco3)c(=O)n2c1	-77
CCCc1cc(=O)oc2cc(C)cc(OCC(=O)Nc3cccnc3)c12	-0.927
CCOc1ccc(CCNC(=O)CCC(=O)N2CCSc3ccccc32)cc1OCC	-2.52
NC(=O)c1ccc[n+](CC(=O)OCCC23CC4CC(CC(C4)C2)C3)c1.[Cl-]	11.8
CCOCCCN(C)C1CCN(C(=O)c2oc3ccccc3c2NC(=O)Cc2ccc(F)cc2)CC1	-77.8
CC(C)NC(=O)C1CCN(C2CCN(CC3CC=CCC3)CC2)CC1 (centres unmarked)	-15
OCCN1CCN(CCCN2c3ccccc3Sc3ccc(Cl)cc32)CC1	-49.3
CCOC(=O)c1ccc(Oc2coc3cc(O)ccc3c2=O)cc1	17.6
COC(=O)C1=C(N)Oc2cc(C)n(Cc3ccncc3)c(=O)c2C1c1cccnc1 (centres unmarked)	-14.8

SMILES	hERG current change (%, negative = inhibition) at 10uM [%]
COC(=O)CSc1nnc(C)c(=O)[nH]1	2
CCOC(=O)N1CCN(Cc2nc3ccc([N+](=O)[O-])cc3c(=O)n2-c2cccc(OC)c2)CC1	-39.8
O=C(Cc1csc(NC(=O)Nc2cccc(Cl)c2)n1)NCc1ccccn1	-5.14
Cc1ccc(N(CC2CO2)S(=O)(=O)c2ccccc2[N+](=O)[O-])cc1 (centres unmarked)	1.23
CN(C)CCCN(C(=O)c1ccc2c(c1)CCCC2)c1nc2ccc(Cl)cc2s1.Cl	-43.8
CCN(CCCNC(=O)C1CCN(S(=O)(=O)c2cccc3nonc23)CC1)Cc1ccccc1	-57.2
Cc1cc(=O)oc(C)c1C(=O)NCCCN1CCN(c2ccc(F)cc2)CC1	-53.6
O=C(CSc1nnc(NC(=O)c2cccc(F)c2)s1)NC1CCCC1	13.9
Cc1c2c(nc3ccccc13)CC(C)(C)CC2=O.Cl	0.994
CN(CC(=O)Nc1cccc([N+](=O)[O-])c1)S(=O)(=O)c1ccccc1	-51.9
COC(=O)CCC(=O)NNC(=O)CCC(=O)Nc1cccc(Cl)c1C	6.61
O=C(NCC(O)c1ccccc1)c1cccc(S(=O)(=O)N2CCOCC2)c1 (centres unmarked)	-18.1
CCC1=C/C(=C/c2sc3ccccc3[n+]2CC)CC(C)(C)C1.[I-]	11.5
Cc1nc2sc(C(c3cccs3)N3CCN(c4ccccc4)CC3)c(O)n2n1 (centres unmarked)	-9.85
Cc1ccc(NC(=O)C(c2ccccc2)N2CCN(CC(=O)N3CCOCC3)CC2)cc1Cl (centres unmarked)	-67.4
CCOc1ccc(N(CC(=O)Nc2cccnc2)S(=O)(=O)c2ccc(C)cc2)cc1	-5.5
Cc1cccc(NS(=O)(=O)c2cc(Cl)ccc2Cl)n1	22.2
CSCCOC(=O)c1[nH]c2c(c1C)C(=O)CC(c1ccco1)C2 (centres unmarked)	-1.18
CN1CCN(S(=O)(=O)c2ccc(NC(=S)NC(=O)C(C)(C)C)cc2)CC1	1.03
COc1ccc(-c2[nH]n(-c3ccc([N+](=O)[O-])cc3)c(=O)c2C=NCCN2CCNCC2)cc1	-4.9
Cc1ccsc1C(=O)OCC(=O)NCCNC(=O)COC(=O)c1sccc1C	15.7
COc1ccc(S(N)(=O)=O)cc1C(=O)NCCCN1CCN(c2ccc(C)cc2)CC1	-50.7
CCOC(=O)C1CCN(S(=O)(=O)c2ccc(NC(=O)OC)cc2)CC1	-56.5

SMILES	hERG current change (%, negative = inhibition) at 10uM [%]
Cc1ccc(C2=NN(C(=O)c3cccs3)C(c3ccccc3O)C2)cc1 (centres unmarked)	34
CCC(C)(C)n1nnnc1CN1CCC(c2nc3ccc(C)cc3[nH]2)CC1	-48.3
CCN(CC)CCNC(=O)c1cc(-c2ccco2)nc2ccccc12.Cl	-65.5
CN(C(=O)C1CCCN(c2ncnc3c2nc2n3CCCCC2)C1)c1cccc(Cl)c1 (centres unmarked)	-45.9
CCN(CC)C(=O)CSc1nc2c(sc(=S)n2CC)c(=O)n1-c1ccccc1	-66.9
Cc1cccn2c(=O)c3cc(C(=O)NC(C)c4ccccc4)c(=N)n(CCCn4ccnc4)c3nc12 (centres unmarked)	-68.1
COc1ccc(-n2c(-c3cccc(OC)c3)nc(=S)c3c2CCCC3)cc1	8.47
CCN1/C(=C\C(C)=O)Sc2ccc(OC)cc21	13.9
COc1cccc(N2CCN(C(=O)c3cn(Cc4ccccc4)nc3-c3cccnc3)CC2)c1	-12.9
COc1ccccc1N1CCN(CCC(=O)Nc2ccc3c(c2)OCO3)CC1	-26.7
CCN(CC(=O)Nc1ccc(OC)c(OC)c1)CC(=O)Nc1ccccc1C(F)(F)F	-0.147
COc1ccc(-c2cc(C(F)(F)F)n3nc(C(=O)NCCCn4ccnc4)cc3n2)cc1	-41
COc1ccc(-n2c(Cc3cccn3C)nnc2SCC(=O)Nc2ccc(F)cc2F)cc1	-57.4
CCOc1cc2[nH]c(=O)n(CCCN3CCCC3=O)c(=O)c2cc1OCC	-6.1
O=[n+]1c2c(n([O-])c3cc(Br)ccc31)CCC2	-2.98
CCCCn1c(SCC(=O)NC2CCS(=O)(=O)C2)nnc1-c1ccc(OC)cc1 (centres unmarked)	-4.68
CC(C)C(CCNC1CCN(C)CC1)c1ccc(Cl)cc1 (centres unmarked)	11.3
CCc1ccc(-c2cc(C)no2)cc1S(=O)(=O)N1CCN(c2ccc(C(C)=O)cc2)CC1	-4.32
OC(CN1CCN(Cc2ccccc2)CC1)Cn1c2ccccc2c2ccccc21 (centres unmarked)	-67.7
CCOC(=O)CNC(=O)C1CCN(S(=O)(=O)c2ccc(-c3nn[nH]n3)cc2)CC1	8.58
